{"source": "PubChem BioAssay (NCATS)", "note": "Records with an inconclusive call do not appear. A call without a number means that no potency is given here. Calls of active or inactive are those of the source. Unless noted, calls come from the whole dose curve; as a rule, active = well fitted curve in the direction sought with a large enough effect; inconclusive = small, poorly fitted or top-dose-only effect, or another doubt; inactive = no such curve, though single readings can be large; an effect the other way counts as inactive or inconclusive."}
{"tested_on": "not listed separately", "assay": "qHTS Assay for Identification of Small Molecule Agonists for Thrombopoietin (TPO) Signaling Pathway (AID 917)", "conditions": "TPO signaling pathway reporter cells, agonist qHTS; series mostly up to 38.5 µM", "summary_of_the_method": "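IL-3-dependent murine pro-B Ba/F3 cells, stably transfected with human TPO receptor and GpIIb-promoter luciferase, are incubated 24 hrs at 37 C with test compound and 26 pM TPO; luciferase signal is read after 10 min at room temperature.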"}
{"smiles": "CC(C)n1cc2c3c(cccc31)[C@@H]1C[C@H](C(=O)O[C@@H](C)[C@H](C)O)CN(C)[C@H]1C2", "outcome": "inactive"}
{"smiles": "CCN(CC)C(=O)N[C@H]1C[C@H]2c3cccc4[nH]cc(c34)C[C@@H]2N(C)C1", "outcome": "inactive"}
{"smiles": "CC[C@H](CO)NC(=O)[C@@H]1C=C2c3cccc4[nH]cc(c34)C[C@@H]2N(C)C1", "outcome": "inactive"}
{"smiles": "CC(C)(C)NC[C@H](O)c1ccccc1Cl", "outcome": "inactive"}
{"smiles": "C=CCN1CC[C@]23c4c5ccc(O)c4O[C@@H]2C(=O)CC[C@@]3(O)[C@H]1C5", "outcome": "inactive"}
{"smiles": "C=CCN1CC[C@@]23CCCC[C@@H]2[C@@H]1Cc1ccc(O)cc13", "outcome": "inactive"}
{"smiles": "C[C@H](N)c1cccc(Cl)c1Cl", "outcome": "inactive"}
{"molecular_target": "Muscarinic acetylcholine receptor M1 (Rattus norvegicus) (UniProt P08482)", "sequence (P08482 whole entry, looked up)": "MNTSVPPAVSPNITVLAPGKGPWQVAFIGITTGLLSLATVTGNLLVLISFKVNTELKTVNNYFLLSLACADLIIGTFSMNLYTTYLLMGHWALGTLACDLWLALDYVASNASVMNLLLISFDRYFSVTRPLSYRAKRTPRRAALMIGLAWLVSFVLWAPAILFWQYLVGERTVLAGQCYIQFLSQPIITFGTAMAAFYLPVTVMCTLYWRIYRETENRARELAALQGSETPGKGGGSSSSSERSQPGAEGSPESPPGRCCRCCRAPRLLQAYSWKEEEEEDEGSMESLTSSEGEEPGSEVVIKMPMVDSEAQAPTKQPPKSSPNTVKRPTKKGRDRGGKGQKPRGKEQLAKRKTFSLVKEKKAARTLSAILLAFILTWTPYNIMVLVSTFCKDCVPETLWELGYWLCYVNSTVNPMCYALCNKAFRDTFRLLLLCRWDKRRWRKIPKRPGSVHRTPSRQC", "assay": "qHTS Assay for Antagonists of Acetylcholine Muscarinic M1 Receptor: Kinetic Measurement of Intracellular Calcium Response (AID 943);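 note: Fluo-4 calcium signal as peak divided by basal fluorescence over 4 min; nearly all actives have a fitted effect of over 75% in size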", "conditions": "M1-expressing cells, kinetic intracellular calcium fluorescence; series mostly up to 35.3 µM", "summary_of_the_method": "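Intracellular calcium flux, recorded with Fluo-4 in a kinetic plate reader, served as signal; the response to carbachol at EC80 (100 nM final) was taken as maximal over minimal fluorescence after a 10 min compound pre-incubation in rat M1-CHO cells.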"}
{"smiles": "N[C@@H]1CCc2cc(O)c(O)cc2C1", "Potency": "inactive"}
{"smiles": "CC(C)n1cc2c3c(cccc31)[C@@H]1C[C@H](C(=O)O[C@@H](C)[C@H](C)O)CN(C)[C@H]1C2", "Potency": "inactive"}
{"smiles": "CCN(CC)C(=O)N[C@H]1C[C@H]2c3cccc4[nH]cc(c34)C[C@@H]2N(C)C1", "Potency": "inactive"}
{"smiles": "N[C@@H](Cc1cc(O)c(O)cc1O)C(=O)O", "Potency": "inactive"}
{"molecular_target": "Muscarinic acetylcholine receptor M1 (Rattus norvegicus) (UniProt P08482)", "assay": "qHTS Assay for Antagonists of Acetylcholine Muscarinic M1 Receptor: Measurement of IP-One Response (AID 944); note: nearly all actives have a fitted effect of over 75% in size", "conditions": "CHO-M1 cells, IP-One HTRF, antagonist mode; series mostly up to 46.1 µM", "summary_of_the_method": "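Steps: plate transfected CHO-M1 cells overnight; add test compound, 10 min; add carbachol (200 nM, EC80) in stimulation buffer with LiCl; incubate 30 min; add labelled IP1 tracer and anti-IP1 antibody in lysis buffer; read HTRF after 10 min.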"}
{"smiles": "N[C@@H]1CCc2cc(O)c(O)cc2C1", "Potency": "inactive"}
{"smiles": "N[C@@H](Cc1cc(O)c(O)cc1O)C(=O)O", "Potency": "inactive"}
{"smiles": "CC(C)(O)[C@H]1[C@H]2OC(=O)[C@@H]1[C@]1(O)C[C@H]3O[C@]34C(=O)O[C@H]2[C@]14C", "note": "(tested in a mixture with another compound)", "Potency": "inactive"}
{"smiles": "C=CCN1CC[C@@]23CCCC[C@@H]2[C@@H]1Cc1ccc(O)cc13", "Potency": "inactive"}
{"smiles": "C[C@H](N)c1cccc(Cl)c1Cl", "Potency": "inactive"}
{"molecular_target": "Pyruvate kinase (Leishmania mexicana) (UniProt Q27686)", "sequence (Q27686 2-499 E452W)": "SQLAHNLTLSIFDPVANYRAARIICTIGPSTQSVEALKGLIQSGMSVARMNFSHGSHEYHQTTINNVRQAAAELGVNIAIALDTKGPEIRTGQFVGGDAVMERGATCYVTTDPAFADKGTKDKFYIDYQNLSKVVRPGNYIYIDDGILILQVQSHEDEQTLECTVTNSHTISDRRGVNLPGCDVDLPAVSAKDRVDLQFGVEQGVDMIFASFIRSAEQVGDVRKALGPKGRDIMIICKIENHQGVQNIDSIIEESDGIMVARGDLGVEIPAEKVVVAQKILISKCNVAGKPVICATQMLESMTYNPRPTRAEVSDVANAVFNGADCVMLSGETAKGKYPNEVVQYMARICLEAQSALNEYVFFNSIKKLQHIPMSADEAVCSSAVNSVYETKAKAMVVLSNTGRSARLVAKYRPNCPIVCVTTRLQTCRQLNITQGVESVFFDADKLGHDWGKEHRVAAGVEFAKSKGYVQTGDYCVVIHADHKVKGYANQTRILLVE", "assay": "qHTS Validation Assay for Inhibitors of Leishmania Mexicana Pyruvate Kinase (AID 945)", "conditions": "purified L. mexicana pyruvate kinase, enzyme activity, E451W mutant enzyme; series mostly up to 57.5 µM", "summary_of_the_method": "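Mutant LmPYK (E451W), 0.2 nM, plus 0.5 mM PEP and 0.1 mM ADP in 50 mM imidazole pH 7.2 containing 0.01% Tween 20 and 0.05% BSA. Incubated 1 h at room temperature; luminescence via PKLight, normalized to DMSO.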"}
{"smiles": "N[C@@H]1CCc2cc(O)c(O)cc2C1", "Potency": "inactive"}
{"smiles": "CC(C)n1cc2c3c(cccc31)[C@@H]1C[C@H](C(=O)O[C@@H](C)[C@H](C)O)CN(C)[C@H]1C2", "Potency": "inactive"}
{"smiles": "CCN(CC)C(=O)N[C@H]1C[C@H]2c3cccc4[nH]cc(c34)C[C@@H]2N(C)C1", "Potency": "inactive"}
{"smiles": "CC[C@H](CO)NC(=O)[C@@H]1C=C2c3cccc4[nH]cc(c34)C[C@@H]2N(C)C1", "Potency": "inactive"}
{"smiles": "N[C@@H](Cc1cc(O)c(O)cc1O)C(=O)O", "Potency": "inactive"}
{"smiles": "COc1ccc2c(c1)[C@]13CCCC[C@@H]1[C@H](C2)N(C)CC3", "Potency": "inactive"}
{"smiles": "CC(C)(C)NC[C@H](O)c1ccccc1Cl", "Potency": "inactive"}
{"smiles": "C=CCN1CC[C@]23c4c5ccc(O)c4O[C@@H]2C(=O)CC[C@@]3(O)[C@H]1C5", "Potency": "inactive"}
{"smiles": "CC(C)(O)[C@H]1[C@H]2OC(=O)[C@@H]1[C@]1(O)C[C@H]3O[C@]34C(=O)O[C@H]2[C@]14C", "note": "(tested in a mixture with another compound)", "Potency": "inactive"}
{"smiles": "C=CCN1CC[C@@]23CCCC[C@@H]2[C@@H]1Cc1ccc(O)cc13", "Potency": "inactive"}
{"smiles": "C[C@H](N)c1cccc(Cl)c1Cl", "Potency": "inactive"}
{"molecular_target": "Pyruvate kinase PKM (Homo sapiens) (UniProt P14618)", "sequence (P14618 whole entry, looked up)": "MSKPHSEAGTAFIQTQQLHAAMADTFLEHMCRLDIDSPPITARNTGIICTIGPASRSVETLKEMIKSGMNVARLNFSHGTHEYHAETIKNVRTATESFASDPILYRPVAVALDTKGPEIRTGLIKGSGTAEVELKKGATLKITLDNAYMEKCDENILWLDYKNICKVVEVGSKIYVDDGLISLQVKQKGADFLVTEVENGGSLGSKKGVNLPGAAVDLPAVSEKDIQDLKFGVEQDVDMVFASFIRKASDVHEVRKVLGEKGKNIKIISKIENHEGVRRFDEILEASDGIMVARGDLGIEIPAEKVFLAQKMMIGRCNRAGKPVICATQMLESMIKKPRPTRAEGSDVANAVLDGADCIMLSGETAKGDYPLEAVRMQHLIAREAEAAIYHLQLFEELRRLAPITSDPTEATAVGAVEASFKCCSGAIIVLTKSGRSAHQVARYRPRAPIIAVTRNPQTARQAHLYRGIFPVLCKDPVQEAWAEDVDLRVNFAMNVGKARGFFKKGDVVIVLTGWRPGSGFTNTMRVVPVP", "assay": "qHTS Assay for Activators of Human Muscle Pyruvate Kinase (AID 954; active = well fitted curve in the direction sought with a large enough effect, not every such curve was filed as active)", "conditions": "purified human muscle pyruvate kinase, luciferase-coupled luminescence, 1 h; series mostly up to 57.5 µM", "summary_of_the_method": "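Human PKM2 activity is measured as ATP generation, detected by luciferase-coupled luminescence. The enzyme (0.1 nM) acts on 0.5 mM PEP and 0.1 mM ADP for 1 h at ambient temperature; data are normalized to uninhibited and full-inhibition wells.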"}
{"smiles": "N[C@@H]1CCc2cc(O)c(O)cc2C1", "outcome": "inactive"}
{"smiles": "CC(C)n1cc2c3c(cccc31)[C@@H]1C[C@H](C(=O)O[C@@H](C)[C@H](C)O)CN(C)[C@H]1C2", "outcome": "inactive"}
{"smiles": "CCN(CC)C(=O)N[C@H]1C[C@H]2c3cccc4[nH]cc(c34)C[C@@H]2N(C)C1", "outcome": "inactive"}
{"smiles": "CC[C@H](CO)NC(=O)[C@@H]1C=C2c3cccc4[nH]cc(c34)C[C@@H]2N(C)C1", "outcome": "inactive"}
{"smiles": "COc1ccc2c(c1)[C@]13CCCC[C@@H]1[C@H](C2)N(C)CC3", "outcome": "inactive"}
{"smiles": "CC(C)(C)NC[C@H](O)c1ccccc1Cl", "outcome": "inactive"}
{"smiles": "C=CCN1CC[C@]23c4c5ccc(O)c4O[C@@H]2C(=O)CC[C@@]3(O)[C@H]1C5", "outcome": "inactive"}
{"smiles": "CC(C)(O)[C@H]1[C@H]2OC(=O)[C@@H]1[C@]1(O)C[C@H]3O[C@]34C(=O)O[C@H]2[C@]14C", "note": "(tested in a mixture with another compound)", "outcome": "inactive"}
{"smiles": "C=CCN1CC[C@@]23CCCC[C@@H]2[C@@H]1Cc1ccc(O)cc13", "outcome": "inactive"}
{"smiles": "C[C@H](N)c1cccc(Cl)c1Cl", "outcome": "inactive"}
{"molecular_target": "Alpha-galactosidase (Coffea arabica) (UniProt Q42656)", "sequence (Q42656 whole entry, looked up)": "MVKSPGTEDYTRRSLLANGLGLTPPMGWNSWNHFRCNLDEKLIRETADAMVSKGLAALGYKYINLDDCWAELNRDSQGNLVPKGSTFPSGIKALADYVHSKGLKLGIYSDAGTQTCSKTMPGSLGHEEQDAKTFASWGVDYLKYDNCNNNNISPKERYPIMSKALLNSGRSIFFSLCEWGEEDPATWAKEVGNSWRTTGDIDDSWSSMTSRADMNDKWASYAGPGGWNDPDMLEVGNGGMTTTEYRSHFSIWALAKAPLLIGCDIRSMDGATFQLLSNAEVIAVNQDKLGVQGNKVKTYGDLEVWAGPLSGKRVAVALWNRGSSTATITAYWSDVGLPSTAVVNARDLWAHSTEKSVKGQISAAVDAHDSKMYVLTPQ", "assay": "Counterscreen for Glucocerebrosidase Inhibitors: qHTS Assay for Coffee Bean alpha-Galactosidase at pH 4.5 (AID 957)", "conditions": "purified coffee bean alpha-galactosidase, fluorogenic substrate; series mostly up to 76.9 µM", "summary_of_the_method": "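AC50 values derive from Hill-equation modeling of concentration-response data, normalized to no-enzyme and full-activity controls. The pH 4.5 citrate assay used 2 nM coffee bean enzyme and 80 uM fluorogenic substrate for 20 min.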"}
{"smiles": "N[C@@H]1CCc2cc(O)c(O)cc2C1", "outcome": "inactive"}
{"smiles": "CC(C)n1cc2c3c(cccc31)[C@@H]1C[C@H](C(=O)O[C@@H](C)[C@H](C)O)CN(C)[C@H]1C2", "outcome": "inactive"}
{"smiles": "CCN(CC)C(=O)N[C@H]1C[C@H]2c3cccc4[nH]cc(c34)C[C@@H]2N(C)C1", "outcome": "inactive"}
{"smiles": "CC[C@H](CO)NC(=O)[C@@H]1C=C2c3cccc4[nH]cc(c34)C[C@@H]2N(C)C1", "outcome": "inactive"}
{"smiles": "N[C@@H](Cc1cc(O)c(O)cc1O)C(=O)O", "outcome": "inactive"}
{"smiles": "COc1ccc2c(c1)[C@]13CCCC[C@@H]1[C@H](C2)N(C)CC3", "outcome": "inactive"}
{"smiles": "CC(C)(C)NC[C@H](O)c1ccccc1Cl", "outcome": "inactive"}
{"smiles": "CC(C)(O)[C@H]1[C@H]2OC(=O)[C@@H]1[C@]1(O)C[C@H]3O[C@]34C(=O)O[C@H]2[C@]14C", "note": "(tested in a mixture with another compound)", "outcome": "inactive"}
{"smiles": "C=CCN1CC[C@@]23CCCC[C@@H]2[C@@H]1Cc1ccc(O)cc13", "outcome": "inactive"}
{"smiles": "C[C@H](N)c1cccc(Cl)c1Cl", "outcome": "inactive"}
